Consider 13 molecules from PubChem BioAssay (NCI).

Each structure is given as a SMILES string. The panel holds about 83,000 compounds, 20% with a hit somewhere; the sample as a whole holds those more often.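 Cells were grown in 96-well plates and exposed to the test compound at a single concentration for 48 hours; results are reported as percent growth, with values below 10 considered active.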 Calls of active or inactive are those of the source.

For this assay, the system named is HL-60(TB) leukemia. As to the kind of experiment: NCI-60 one-dose screen, 48 h (100 = growth as untreated, 0 = no growth, -100 = all killed). Particulars: 10 µM unless noted.
Take `CCOc1cccc(/C(N)=N/C(N)=N/c2nc3ccccc3s2)c1`: the growth was 72.2% (inactive). Consider `Oc1[nH]c2ccccc2c1Nn1c(N=N/C=c2/ccc3c(c2)C=NN=3)n[nH]c1=S`, for which the growth was 139% (inactive). As to `CC(=O)c1c([Si](C)(C)C)c2cc(C#N)ccn2c1C(=O)c1ccc(Br)cc1`, the growth was 97.8% (inactive). For `O=C(CNc1nc(-c2cccc([N+](=O)[O-])c2)cs1)Nc1cccc(Cl)c1`, the growth is 105% (inactive). As for `Cc1ccc(/C=C/c2nn3c(-c4ccco4)nnc3s2)cc1C`, the growth is 91.4% (inactive). Regarding `O=C(NNc1nc2cc(F)c(F)cc2n2cccc12)c1cccnn1`, the growth was -2.31% (active).

Take `CC(Nc1c(C#N)cnc2ccc(-c3cncc(O)c3)cc12)c1ccccc1` (stereo not drawn): the growth was 3.91% (active).

As for `CC(=O)C1=C(C)NC(NNc2ccccc2)=NC1c1ccc([N+](=O)[O-])cc1` (stereo not drawn), the growth was 88.3% (inactive). For `CCc1ccc(NC(=O)N[C@@H](Cc2cccc(F)c2)C(=O)N[C@@H]2C(=O)N3CCC[C@H]3C(=O)N3CCCC[C@H]3C(=O)N[C@@H](C)C(=O)N3C[C@H](C)C[C@H]3C(=O)O[C@H]2C)c(F)c1` the value was 8.27% (active); for `Cc1cnc2nc(NN)[nH]n12`, 100% (inactive); for `CCCC(=O)NC(c1ccc2c(c1)OC(F)(F)O2)c1cc(C)c2cccnc2c1O` (stereo not drawn), -4.8% (active).

As for `C#CCOc1cccc(-c2nc(N)nc(Nc3ccccc3SSc3ccccc3Nc3nc(N)nc(-c4cccc(OCC#C)c4)n3)n2)c1`, the growth is 23.7% (inactive). For `CCC(=C(c1ccc(OCCN(C)C)cc1)c1ccc(OCCN(C)C)cc1)c1ccc(Cl)cc1` the value was -59.5% (active).
